TexasRed fluor: counter-screen for TRb-SRC2 inhibitors: fluorescence interference; TRb/SRC2 Texas Red total fluorescence interference; Potency, µM (titrated, usually from 106 µM), for the others: at the highest dose fluorescence change, negative = quenching; 280,000 compounds, 0.29% hits; active means well fitted curve in either direction with a large enough effect; inconclusive means small, poorly fitted or top-dose-only effect; further: potency means the concentration at half of the fitted maximal effect
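Flags fluorescent or light-absorbing compounds by total fluorescence, S + 2P, at 555 nm excitation and 632 nm emission. Mixture: 20 nM Texas Red SRC2 peptide, 0.6 uM human TRb LBD, 1 uM T3, 5% DMSO; compound exposure 5 h at ambient temperature.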
TRb-SRC2 inh: TRbeta-SRC2 interaction inhibition; Potency, µM (doses to about 106 µM), without a hit: at the highest dose activity change, negative = inhibition, most hits filed as inhibitors; TRbeta-SRC2 peptide binding, fluorescence polarization; receptor liganded with 1 µM T3; 280,000 compounds, 0.065% hits; P10828;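 further: potency means the concentration at half of the fitted maximal effect; plate controls were bound peptide for no effect and peptide without receptor for full effect; nearly all actives have a fitted effect of over 50% in size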
Target sequence (P10828 whole entry, looked up): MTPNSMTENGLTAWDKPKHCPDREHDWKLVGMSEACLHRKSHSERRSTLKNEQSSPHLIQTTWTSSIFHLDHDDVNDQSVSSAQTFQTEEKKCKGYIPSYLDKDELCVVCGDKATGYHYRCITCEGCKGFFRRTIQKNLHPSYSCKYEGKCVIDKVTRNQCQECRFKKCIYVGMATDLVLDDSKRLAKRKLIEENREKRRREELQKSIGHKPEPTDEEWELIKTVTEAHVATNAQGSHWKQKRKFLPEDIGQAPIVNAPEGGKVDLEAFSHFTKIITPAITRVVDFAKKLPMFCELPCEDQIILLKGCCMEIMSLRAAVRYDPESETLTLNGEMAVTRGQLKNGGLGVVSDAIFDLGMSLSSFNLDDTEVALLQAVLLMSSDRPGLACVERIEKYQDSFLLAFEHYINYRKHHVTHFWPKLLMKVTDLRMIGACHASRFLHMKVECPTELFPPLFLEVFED
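TRb LBD 0.6 uM + Texas Red SRC2 peptide 20 nM, 1 uM T3, Tris buffer w/ 5% DMSO; compound pinned, 5 h RT; FP read ex 555/em 632; normalized to unbound and bound controls.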
PNC assembly inh: inhibitors of perinucleolar compartment assembly; PC3M PTB-GFP, PNC prevalence imaging, 16 h; stronger effect = lower value; activity change (PNC), negative = inhibition, % at 10 µM; 140,000 compounds, 3.1% hits;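 active means readout at or below -70, meaning at least 70% loss of cells showing the perinucleolar compartment, a nuclear body marking cancer cells; inconclusive means readout between -30 and a set limit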;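 further: plate controls were DMSO wells for no effect and camptothecin positive control wells for full effect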
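Read-out is percentage of cells bearing a perinucleolar compartment, from automated 20x imaging of fixed, Hoechst-stained PC3M PTB-GFP cells. Cells were seeded 4 h, then exposed 16 h to compound (23 nl of library stock) in duplicate plates.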
Tau fluor counter: counter-screen for tau fibril formation inhibitors | Potency, µM (top dose mostly 57.7 µM), inactives show at the highest dose activity change, negative = decrease | tau K18 P301L Alexa594 fluorescence, heparin fibrillization | AID 1463 | 280,000 compounds, 0.93% hits; further: potency means the concentration at half of the fitted maximal effect; nearly all actives have a fitted effect of over 55% in size
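Human tau K18 P301L (15 uM unlabeled, 0.24 uM Alexa 594-labeled) in 100 mM sodium acetate pH 7 with 20 uM heparin, 6 hr at 37 C. ThT 30 uM added, 1 hr ambient; Alexa 594 FP and total fluorescence read at 555/632 nm.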
Tau fibril ThT: blocks human tau fibril formation measured by thioflavin T | P10636 | recombinant tau K18 P301L (four-repeat tau fragment), heparin-induced fibrillization, ThT fluorescence | Potency, µM (series often up to 57.4 µM), inactives show top-dose activity, negative = inhibition, hits mostly inhibitors | 270,000 compounds, 2.1% hits | AID 1460; further: potency means the concentration at half of the fitted maximal effect; nearly all actives have a fitted effect of over 55% in size
Target sequence (P10636 561-689 P618L limits assumed): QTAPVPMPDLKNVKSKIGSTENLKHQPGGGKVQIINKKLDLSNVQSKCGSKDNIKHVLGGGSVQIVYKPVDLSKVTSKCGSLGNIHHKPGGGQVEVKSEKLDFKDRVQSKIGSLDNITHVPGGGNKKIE
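Heparin-induced (20 uM) aggregation of recombinant human K18 P301L tau, 15 uM unlabeled with 0.24 uM labeled, pH 7 acetate buffer, 6 hr at 37 C with compound. Fibrils quantified by 30 uM ThT fluorescence after 1 hr ambient incubation.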
Tau fibril FP: inhibitors of human tau fibril formation | P10636 | 280,000 compounds, 0.39% hits | Potency, µM (top dose mostly 57.7 µM), for inactives: top-dose activity, negative = inhibition, actives largely listed as inhibitors | K18 P301L tau heparin fibrillization, Alexa594 FP, 6 h; further: potency means the concentration at half of the fitted maximal effect; nearly all actives have a fitted effect of over 55% in size
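Steps: dispense K18 P301L tau (15 uM plus 0.24 uM Alexa 594 tracer, final) in pH 7 sodium acetate; add compound; add heparin (20 uM final); incubate 6 hr, 37 C; add ThT (30 uM final); after 1 hr ambient, read FP.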
* marks the source's active call; other numbers are inactive results; ? = inconclusive; . = not tested or not shown; [ ] = remark or other dose. A selection: hits, their analogues and other compounds. The true share with any hit is near 4.6%. Unless noted, the call rests on the fitted dose curve; in most records, active means well fitted curve in the direction sought with a large enough effect; inconclusive means small, poorly fitted or top-dose-only effect, or another doubt; inactive means no such curve, though single readings can be large; an effect the other way counts as inactive or inconclusive. Unless noted, on the % scale 0 is the no-effect control and ±100 the full control effect.

SMILES | TexasRed fluor | TRb-SRC2 inh | PNC assembly inh | Tau fluor counter | Tau fibril ThT | Tau fibril FP
O=C(O)CC/C(=C\c1ccc(N2CCOCC2)c([N+](=O)[O-])c1)c1nc2ccccc2s1 | -3.0% | 1.6% | . | -12.1% | 7.94µM* | -3.5%
CCc1cccc(C)c1NC(=O)c1ccoc1C | -2.0% | -5.9% | ? | 1.5% | -4.7% | -1.3%
CCN(CC)S(=O)(=O)c1ccc(NS(=O)(=O)c2ccc(O)c([N+](=O)[O-])c2)cc1 | -0.7% | 3.8% | -19.6 | 0.1% | -3.1% | 4.5%
Cc1ccc(N/C=C/C(=O)c2ccco2)c(O)c1 | -1.0% | 1.1% | . | -22.6% | 3.55µM* | 1.6%
CC1CC(C)CN(CC(O)COCCOc2ccc(Br)cc2)C1 (stereo not drawn) | -1.4%[53 µM] | -0.5%[53 µM] | -101.5* | 3.6% | 3.8% | -2.7%
C=Cc1ccc(Cn2c(=O)n(-c3ccccc3C)c(=O)c3c4c(sc32)CN(C(C)=O)CC4)cc1 | -9.0% | 1.9% | . | -13.4% | ? | 7.0%
CCc1nc(NC(C)C)c2oc3ccccc3c2n1 | 2.1% | 0.2% | -93.8* | -8.5% | -9.0% | 4.9%
N#CC1=C(N)C(C#N)(C#N)[C@H](c2ccncc2)[C@H]2CN(C(=O)OCc3ccccc3)CC=C12 | -2.5% | -0.2% | -100.0* | -7.9% | ? | -19.6%
N=c1c(-c2nc3ccccc3[nH]2)cc(C(=O)c2ccco2)nn1-c1ccccc1 | -1.1% | 5.3% | -22.7 | ? | 15.8µM* | 9.6%
CCc1nn(CC(=O)Nc2ccc(C)cc2C)c(=O)c2cc3sccc3n12 | 1.2% | -3.2% | . | 3.6% | 17.3% | -10.9%
Cc1nc2ccccc2nc1N/N=C/c1ccc(O)cc1 | -7.3% | 4.2% | . | ? | 14.1µM* | 11.7%
Nc1nc(Nc2ccccc2F)sc1C(=O)c1ccc(Cl)cc1 | 1.8% | -0.8% | . | 15.8µM*[quencher] | 25.1µM* | -2.0%
CC(=O)Nc1ccc(Nc2ncnc(N)c2[N+](=O)[O-])cc1 | 0.9% | 4.9% | . | 10.8% | -8.7% | -2.0%
CCC(C)C(=O)Nc1nc(C)c(-c2csc(Nc3cc(Cl)ccc3OC)n2)s1 (stereo not drawn) | 9.9% | -3.3% | 0.1 | 12.6µM*[quencher] | ? | 7.1%
Cc1nc(N=Nc2ccc(O)cc2)n[nH]1 | -1.5% | -0.1% | . | -2.3% | -14.3% | -6.8%
O=C(O)C1Cc2ccccc2CN1C(=O)CSc1nnc2ccccn12 (stereo not drawn) | 0.8% | 0.9% | . | -1.6% | -4.0% | 4.4%
COc1ccc(N(C(=O)CNC(=O)c2ccco2)C(C(=O)NC2CCCCC2)c2ccco2)cc1 (stereo not drawn) | 3.4% | 0.8% | -126.9* | -2.3% | 3.2% | -1.3%
COC(=O)C1=C(C)N=C2SCCC(=O)N2C1c1ccc(OCc2ccccc2)c(OC)c1 (stereo not drawn) | 2.5% | -0.2% | . | -16.0% | -14.1% | 5.4%
CCN1C(=O)C2(C(C#N)=C(N)Oc3c2c(C)nn3-c2ccccc2)c2ccccc21 (stereo not drawn) | -4.5% | -7.5% | 13.3 | ? | 15.8µM* | ?
Cc1cc(N2CCN(C)CC2)nc2ccc(NC(=O)c3ccccc3F)cc12 | 0.5% | 7.7% | . | ? | ? | -1.7%
Nc1c(N=Nc2ccc(-c3ccc(N=Nc4cc(S(=O)(=O)O)c5ccccc5c4N)cc3)cc2)cc(S(=O)(=O)O)c2ccccc12 | ? | ? | . | -7.3% | 1.12µM* | -15.3%
COc1ccc(N2CCN(C(=O)CCCn3c(=O)[nH]c4ccsc4c3=O)CC2)cc1 | 0.7% | 9.8% | ? | -13.7% | ? | -3.0%
Cc1cccc(C(=O)Nc2scc(CC(C)C)c2C(=O)O)c1 | -0.2% | -8.5% | -98.3* | -1.3% | -7.1% | 4.2%
O=C(OCC(=O)c1ccc(Cl)s1)c1ccccn1 | ? | -13.0% | 10.2 | -9.6% | -4.5% | -0.2%
CCCCNc1cc(NC2CCCCC2)c2c3c(onc13)-c1ccccc1C2=O | 11.6% | 5.2% | . | ? | ? | 0.7%
Cc1cc(C)cc(NC(=O)Nc2ccc(N3CCCCC3)cc2)c1 | -1.8% | -5.2% | . | 20µM*[quencher] | ? | 10.2%

Screening results as filed in PubChem BioAssay.
